Results on 13 molecules are retold here after PubChem BioAssay (NCI).

Molecules are shown by their SMILES. This is part of a sample that, as a whole, favours compounds with a hit. Of some 83,000 tested, about 20% had one in any assay.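 Interpretation: 100, growth as untreated; towards 0, rising growth inhibition; 0, no net growth; 0 to -100, cell death. Compounds scoring below 10 were considered active.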 A number with no mark means an inactive call. The source made the active and inactive calls.

Assay in all cases: NCI-60 one-dose screen, 48 h (100 = growth as untreated, 0 = no growth, -100 = all killed)
Holding throughout (conditions): 10 µM unless noted

For assay [1], the system named is NCI-H23 lung.
Assay [2] deals with NCI-H226 lung.
Assay [3] relates to NCI-H322M lung.
In assay [4] the test system is HOP-62 NSCLC.
The subject of assay [5] is NCI-H460 lung.
Assay [6] relates to HOP-92 NSCLC.
In assay [7] the test system is NCI-H522 lung.
Assay [8] relates to A549/ATCC NSCLC.
The subject of assay [9] is 786-0 renal.
Assay [10] deals with COLO 205 colon.

Regarding `COc1ccc(OC)c(/C=C/C(=O)N/N=C/c2ccccc2)c1`, the growth in assay [1] was 65.1%; in [2] it was 86.6%; in assay [3] it was 79.6%; in assay [4], 67.3%; in [5] it was 13.5%; in assay [6], 76.6%. Moreover, the growth is -15.3% (active) in assay [7], 48.4% in [8], 54.3% in assay [9] and 42.8% in assay [10].

For `COc1ccc2[nH]c(-c3ccccc3)c(/C=C(\C#N)S(=O)(=O)c3ccccc3)c2c1`, the growth was 60% in assay [1]; 99.5% in assay [2]; 77.8% in [3]; 79.1% in assay [4]; 20% in assay [5]; 63.2% in assay [6]. Also, the growth in [7] was 64.3%; in assay [8] it was 45.1%; in assay [9], 69.1%; in [10], 46.6%.

Take `COc1ccc(-c2nc3sc(-c4ccc(Cl)cc4)cn3n2)cc1`: the growth is 58.5% in assay [1]; 50.1% in [2]; 17.8% in assay [3]; 39.6% in assay [4]; -39.3% (active) in [5]; 21.5% in assay [6]. The growth in assay [7] was 61%; in assay [8], -30.3% (active); in assay [9] it was -75.8% (active); in assay [10] it was 52.5%.

As to `Cc1nc2ccccc2c(/C=C/c2ccccc2)c1C(=O)/C=C/c1ccc(C(F)(F)F)cc1`, the growth was -33.6% (active) in assay [1]; -42.2% (active) in assay [2]; 2.79% (active) in assay [3]; -21.9% (active) in [4]; -71.6% (active) in assay [5]; -64.8% (active) in assay [6]. Further, the growth in assay [7] was -1.91% (active); in [8], 75.3%; in assay [9], -76.4% (active); in assay [10] it was -25.7% (active).

As to `CCN1C(=O)N(CC)C2Nn3c(s/c(=C\c4ccc([N+](=O)[O-])cc4)c3=O)=NC21` (stereo not given), the growth in assay [1] was 69.3%; in assay [2], 80.1%; in assay [3], 89.7%; in assay [4], 96.2%; in assay [5], 98.3%; in assay [6] it was 84.1%. Further, the growth in [7] is 9.71% (active); in assay [8], 82.4%; in assay [9] it was 85.1%; in [10], 35.5%.

With `Cc1ccc(NC2=C(Cl)C(=O)c3nc(C)ccc3C2=O)cc1`, the growth in [1] was -30.5% (active); in assay [2] it was 38.1%; in assay [3] it was 55.7%; in assay [4] it was 75.2%; in [5] it was 9.01% (active); in assay [6] it was -71% (active). For the same molecule, the growth is -25.7% (active) in assay [7], 54.6% in assay [8], 21.6% in assay [9] and 106% in [10].

`CCCCCCn1c(-c2ccc(C(=O)O/N=C(\N)c3ccc4ccccc4c3)cc2)nc(-c2ccccc2)c1-c1ccccc1`: the growth is 44.3% in [1]; 80.3% in assay [2]; 83.6% in assay [3]; 81.7% in [4]; 58.5% in [5]; 16% in assay [6]. In addition, the growth was 47.9% in assay [7], -33.5% (active) in [8], 4.48% (active) in assay [9] and 77.2% in assay [10].

Take `CC(=O)N1N=C(c2ccc(Nc3nc(Nc4ccc(F)cc4)nc(Nc4ccc(Cl)cc4)n3)cc2)CC1c1ccc(Cl)cc1` (stereo not given): the growth is 84.6% in [1]; 83.8% in assay [2]; 85.3% in assay [3]; 84.1% in assay [4]; 107% in assay [5]; 64.1% in [6]. The growth was 73.2% in assay [7], 92.5% in assay [8], 98.2% in [9] and 94.3% in [10].

As for `CN1CCN(c2ccc(-c3ccc4ncc(C#N)c(Nc5ccc(F)c(Cl)c5)c4c3)cn2)CC1`, the growth in [1] is 79%; in [2], 84.2%; in assay [3], 16.8%; in [4], 68.7%; in assay [5], 26.9%; in [6] it was 57.9%. Also, the growth in [7] was 39.1%; in assay [8], 51.3%; in assay [9], 52.9%; in assay [10], 57.1%.

Turning to `CN1C(=O)N(C)C2Nn3c(s/c(=C\c4ccccc4)c3=O)=NC21` (stereo not given), the growth in [1] is 101%; in assay [2] it was 94.2%; in assay [3], 97%; in [4], 97.8%; in assay [5], 108%; in assay [6], 100%. For the same molecule, the growth in [7] is 87.1%; in [8] it was 94.8%; in [9], 101%; in [10] it was 111%.

Take `CN1CCN(Cc2ccc(NC(=O)c3ccc(C(C)(C)C)c(C#Cc4cnc5cccnn45)c3)cc2C(F)(F)F)CC1`: the growth was -65.1% (active) in assay [1]; 48.5% in assay [2]; -29.6% (active) in assay [3]; -73.1% (active) in [4]; -52.7% (active) in [5]; 23.9% in assay [6]. The growth in assay [7] is -73.5% (active); in assay [8] it was -76.8% (active); in assay [9] it was -85.4% (active); in [10], -70.1% (active).

Regarding `O=S(=O)(Nc1ccc(-c2nc(-c3cccc(OCCN4CCOCC4)c3)c(-c3ccnc(Br)c3)[nH]2)cc1)c1ccccc1`, the growth in assay [1] was 35.5%; in [2] it was 48.1%; in [3], 53.5%; in [4], 40.3%; in [5], 28.4%; in assay [6] it was 22%. For the same molecule, the growth was 32.8% in assay [7], 30.4% in [8], 13.2% in [9] and 39.3% in [10].

In the case of `Oc1ccc(-c2nc3ccc4[nH]ncc4c3c3c2CCCC3)c2cccnc12`, the growth in assay [1] was -7.85% (active); in assay [2] it was -2.05% (active); in assay [3] it was 11.3%; in assay [4], 5.46% (active); in assay [5], -21.7% (active); in assay [6] it was -16.7% (active). Moreover, the growth in [7] was 15%; in [8], -34% (active); in assay [9], 2.06% (active); in assay [10], -11.6% (active).
